{"source": "PubChem BioAssay (NCATS)", "key": {"[1]": {"biological_target": "ATP-dependent 6-phosphofructokinase (Trypanosoma brucei brucei) (UniProt O15648)", "sequence (O15648 whole entry, looked up)": "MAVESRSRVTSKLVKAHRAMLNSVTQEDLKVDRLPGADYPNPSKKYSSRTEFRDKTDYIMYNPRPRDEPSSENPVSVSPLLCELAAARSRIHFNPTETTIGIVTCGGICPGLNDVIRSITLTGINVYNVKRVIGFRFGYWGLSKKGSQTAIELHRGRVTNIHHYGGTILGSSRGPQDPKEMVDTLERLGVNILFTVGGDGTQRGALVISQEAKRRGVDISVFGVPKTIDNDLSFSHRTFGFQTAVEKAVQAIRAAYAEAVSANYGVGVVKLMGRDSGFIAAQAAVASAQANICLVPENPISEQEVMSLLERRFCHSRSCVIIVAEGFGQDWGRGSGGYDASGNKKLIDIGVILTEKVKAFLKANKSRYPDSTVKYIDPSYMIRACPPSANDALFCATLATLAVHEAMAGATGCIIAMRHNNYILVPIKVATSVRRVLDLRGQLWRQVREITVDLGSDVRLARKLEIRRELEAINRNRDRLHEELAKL", "assay": "qHTS Assay to Find Inhibitors of T. brucei phosphofructokinase: hit validation (AID 492961)", "outline": "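Luminescence from ADP-Glo reports ADP generated as T. brucei PFK (1.25 nM) phosphorylates 0.5 mM fructose-6-phosphate using 0.1 mM ATP. Reactions ran 45 min at room temperature, pH 8.0.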"}, "[2]": {"biological_target": "Ubiquitin carboxyl-terminal hydrolase 1 (Homo sapiens) (UniProt O94782)", "sequence (O94782 whole entry, looked up)": "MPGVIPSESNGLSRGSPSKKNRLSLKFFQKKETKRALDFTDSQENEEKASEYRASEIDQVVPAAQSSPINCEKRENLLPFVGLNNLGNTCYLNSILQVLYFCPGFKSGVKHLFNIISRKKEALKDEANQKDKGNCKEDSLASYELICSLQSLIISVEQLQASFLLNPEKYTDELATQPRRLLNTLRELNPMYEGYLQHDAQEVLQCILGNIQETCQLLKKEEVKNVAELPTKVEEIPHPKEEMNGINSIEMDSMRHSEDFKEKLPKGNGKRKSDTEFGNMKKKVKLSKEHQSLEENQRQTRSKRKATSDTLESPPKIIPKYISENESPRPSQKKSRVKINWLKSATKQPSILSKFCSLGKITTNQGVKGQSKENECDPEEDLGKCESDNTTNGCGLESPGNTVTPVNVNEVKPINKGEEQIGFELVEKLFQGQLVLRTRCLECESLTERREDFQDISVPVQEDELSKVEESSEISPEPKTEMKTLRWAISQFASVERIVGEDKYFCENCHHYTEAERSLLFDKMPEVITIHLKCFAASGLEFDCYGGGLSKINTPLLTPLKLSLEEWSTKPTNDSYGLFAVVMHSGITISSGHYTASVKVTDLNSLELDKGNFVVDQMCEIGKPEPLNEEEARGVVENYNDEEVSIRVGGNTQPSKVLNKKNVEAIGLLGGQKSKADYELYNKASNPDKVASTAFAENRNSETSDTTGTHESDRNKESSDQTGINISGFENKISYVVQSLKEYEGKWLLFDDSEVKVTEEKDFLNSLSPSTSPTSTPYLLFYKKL", "assay": "Inhibitors of USP1/UAF1: Pilot qHTS (AID 504865);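 further: rhodamine fluorescence freed from ubiquitin-rhodamine substrate followed over time; top concentration of the series differs between compounds; nearly all actives have a fitted effect of over 35% in size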", "outline": "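USP1/UAF1 complex (1nM) preincubated with compound 15 min at room temperature, then Ub-Rho substrate (150nM final) added. Fluorescence read kinetically at 480/540 nm, 6 reads every 60 seconds. Buffer: 50mM HEPES pH 7.8, 0.5mM EDTA, 0.1 mg/ml BSA, 1mM TCEP, 0.01% Tween-20.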"}, "[3]": {"biological_target": "Luciferin 4-monooxygenase (Photinus pyralis) (UniProt P08659)", "sequence (P08659 whole entry, looked up)": "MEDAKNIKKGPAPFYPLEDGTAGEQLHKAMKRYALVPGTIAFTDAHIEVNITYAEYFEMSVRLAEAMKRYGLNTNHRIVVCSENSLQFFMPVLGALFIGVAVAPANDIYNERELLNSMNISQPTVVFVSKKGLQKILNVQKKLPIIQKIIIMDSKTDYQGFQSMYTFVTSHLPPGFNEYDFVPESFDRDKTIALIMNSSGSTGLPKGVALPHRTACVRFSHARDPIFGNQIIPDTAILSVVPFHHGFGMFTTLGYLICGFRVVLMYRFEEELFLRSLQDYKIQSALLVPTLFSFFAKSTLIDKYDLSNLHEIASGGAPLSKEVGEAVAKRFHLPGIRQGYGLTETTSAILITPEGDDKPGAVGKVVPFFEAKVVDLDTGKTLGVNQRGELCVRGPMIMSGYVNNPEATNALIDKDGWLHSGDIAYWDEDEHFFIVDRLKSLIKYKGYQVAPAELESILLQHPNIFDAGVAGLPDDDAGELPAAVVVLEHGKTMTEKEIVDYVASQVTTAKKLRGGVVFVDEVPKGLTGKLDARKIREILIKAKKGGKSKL", "assay": "Biochemical firefly luciferase enzyme assay for NPC (AID 624030); further: nearly all actives have a fitted effect of over 70% in size", "outline": "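Purified P. pyralis luciferase at 10 nM in 50 mM Tris Acetate (final), luminescence read within 5 minutes of enzyme addition to compounds. Activity normalised to PTC124 versus DMSO; concentration-response curves classed by r2, magnitude and activity.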"}, "[4]": {"assay": "S16 Schwann cell PMP22 intronic element firefly luciferase assay (AID 624032); further: potency means the concentration at half of the fitted maximal effect; nearly all actives have a fitted effect of over 30% in size", "outline": "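Rat S16 Schwann cells stably carrying firefly luciferase driven by a PMP22 intronic element, in 10% FBS, treated 24 h at 37 C. ONE-Glo luminescence normalized to PTC124 control and DMSO (0%); curves classed by r2, magnitude and activity.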"}, "[5]": {"assay": "S16 Schwann cell PMP22 intronic element beta-lactamase assay (AID 624044; calls by dose curve; further: potency means the concentration at half of the fitted maximal effect; nearly all actives have a fitted effect of over 15% in size)", "outline": "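Rat S16 Schwann cells with beta-Lac driven by a PMP22 intronic element, compound-treated 24 h at 37 °C. LiveBLAzer FRET B/G read: 460 nm normalized to potassium clavulanate vs DMSO; 535 nm FRET as viability; concentration-effect curves classified.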"}, "Furin (Homo sapiens)": {"biological_target": "Furin (Homo sapiens) (UniProt P09958)", "sequence (P09958 whole entry, looked up)": "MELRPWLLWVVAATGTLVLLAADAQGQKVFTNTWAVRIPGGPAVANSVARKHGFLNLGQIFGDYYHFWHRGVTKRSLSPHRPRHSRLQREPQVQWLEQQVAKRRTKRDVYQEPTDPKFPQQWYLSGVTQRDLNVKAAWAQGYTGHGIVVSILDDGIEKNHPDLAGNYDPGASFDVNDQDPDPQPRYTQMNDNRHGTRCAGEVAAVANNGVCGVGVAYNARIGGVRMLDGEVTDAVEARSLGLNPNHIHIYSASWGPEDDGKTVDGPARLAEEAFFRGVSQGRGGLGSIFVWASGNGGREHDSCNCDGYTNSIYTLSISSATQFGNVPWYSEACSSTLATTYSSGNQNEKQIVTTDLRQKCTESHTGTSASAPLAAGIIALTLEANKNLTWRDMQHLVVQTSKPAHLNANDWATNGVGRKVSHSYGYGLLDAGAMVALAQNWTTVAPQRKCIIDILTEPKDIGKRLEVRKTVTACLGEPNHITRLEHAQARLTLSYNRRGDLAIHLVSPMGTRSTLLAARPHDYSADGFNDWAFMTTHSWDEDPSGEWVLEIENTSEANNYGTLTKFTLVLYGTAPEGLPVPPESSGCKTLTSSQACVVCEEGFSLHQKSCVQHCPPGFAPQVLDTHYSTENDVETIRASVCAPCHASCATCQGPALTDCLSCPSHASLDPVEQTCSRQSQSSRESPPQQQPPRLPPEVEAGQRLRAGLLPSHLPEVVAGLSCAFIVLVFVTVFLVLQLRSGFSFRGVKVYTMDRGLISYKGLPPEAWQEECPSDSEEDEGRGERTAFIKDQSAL", "assay": "Furin counterscreen qHTS for Zika virus inhibitors (AID 1347149);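 further: purified recombinant full-length human furin enzyme at 5 nM; fluorescence gain from furin cutting a BOC-RVRR-AMC peptide substrate over 15 min; top concentration of the series differs between compounds; nearly all actives have a fitted effect of over 70% in size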", "outline": "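Fluorogenic cleavage of BOC-RVRR-AMC (2 microM final, Km ~15 µM) was monitored (ex 340, em 450 nm) at 37C after 15 min RT preincubation of 5 nM furin with compounds in HEPES pH 7.0 buffer with CaCl2 and Triton X-100. Percent inhibition was fitted to a 4-parameter Hill curve.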"}, "[6]": {"system": "Zika virus NS2B-NS3 protease (unlinked)", "assay": "Optimization of GU AMC qHTS for Zika virus inhibitors: Unlinked NS2B-NS3 protease assay (AID 1347151); further: nearly all actives have a fitted effect of over 80% in size", "outline": "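Noncovalent complex of NS2B hydrophilic domain and NS3 protease domain, 25 nM final, in 10 mM Tris-HCl pH 8.0, 0.01% Tween 20. AMC fluorescence change over 15 min at room temperature was fitted to a 4-parameter Hill equation.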"}, "[7]": {"assay": "Vero cells viability qHTS for Zika virus inhibitors (AID 1347167)", "outline": "(§1)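 Cells seeded at 2.5 x 10^5 cells/mL in DMEM with 4% FBS and attached overnight at 37 degrees C, then exposed to compound for 24 to 48 hours. Viability read as ATP content by CellTiter Glo luminescence.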"}, "[8]": {"assay": "HepG2 cells viability qHTS for Zika virus inhibitors (AID 1347168)", "outline": "as §1"}, "[9]": {"assay": "Tertiary RLuc qRT-PCR qHTS assay for Zika virus inhibitors (AID 1347169)", "outline": "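Vero cells (1,000 per well) plated overnight at 37 degrees C, treated with compound in DMSO, then infected with recombinant ZIKV-RLuc (Cambodian) at MOI 1-2 for 48-72 hrs. Live-cell Renilla luciferase substrate added; luminescence read after 1-1.5 hrs.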"}, "[10]": {"assay": "qHTS profiling for inhibitors of Plasmodium falciparum proliferation (AID 504749)", "conditions": "P. falciparum in erythrocytes, SYBR Green DNA, 72 h", "outline": "(§2)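 Readout was DNA-dye fluorescence from lysed cultures, ex 485/em 535 nm. Parasitized red cells had grown 72 h with compound; data scaled between 0.29 uM artemisinin and DMSO wells and corrected using vehicle-only plates.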"}, "3D7": {"system": "3D7", "assay": "qHTS profiling for inhibitors of Plasmodium falciparum proliferation (AID 504749)", "conditions": "P. falciparum in erythrocytes, SYBR Green DNA, 72 h; series mostly up to 28.7 µM", "outline": "as §2"}, "7G8": {"system": "7G8", "assay": "qHTS profiling for inhibitors of Plasmodium falciparum proliferation (AID 504749)", "conditions": "P. falciparum in erythrocytes, SYBR Green DNA, 72 h; series mostly up to 28.7 µM", "outline": "as §2"}, "AA1029": {"system": "AA1029", "assay": "qHTS profiling for inhibitors of Plasmodium falciparum proliferation (AID 504749)", "conditions": "P. falciparum in erythrocytes, SYBR Green DNA, 72 h; series mostly up to 28.7 µM", "outline": "as §2"}, "AS120": {"system": "AS120", "assay": "qHTS profiling for inhibitors of Plasmodium falciparum proliferation (AID 504749)", "conditions": "P. falciparum in erythrocytes, SYBR Green DNA, 72 h; series mostly up to 28.7 µM", "outline": "as §2"}, "ATS189": {"system": "ATS189", "assay": "qHTS profiling for inhibitors of Plasmodium falciparum proliferation (AID 504749)", "conditions": "P. falciparum in erythrocytes, SYBR Green DNA, 72 h; series mostly up to 28.7 µM", "outline": "as §2"}, "ATS95": {"system": "ATS95", "assay": "qHTS profiling for inhibitors of Plasmodium falciparum proliferation (AID 504749)", "conditions": "P. falciparum in erythrocytes, SYBR Green DNA, 72 h; series mostly up to 28.7 µM", "outline": "as §2"}, "C2A": {"system": "C2A", "assay": "qHTS profiling for inhibitors of Plasmodium falciparum proliferation (AID 504749)", "conditions": "P. falciparum in erythrocytes, SYBR Green DNA, 72 h; series mostly up to 28.7 µM", "outline": "as §2"}, "CP185": {"system": "CP185", "assay": "qHTS profiling for inhibitors of Plasmodium falciparum proliferation (AID 504749)", "conditions": "P. falciparum in erythrocytes, SYBR Green DNA, 72 h; series mostly up to 28.7 µM", "outline": "as §2"}, "CP191": {"system": "CP191", "assay": "qHTS profiling for inhibitors of Plasmodium falciparum proliferation (AID 504749)", "conditions": "P. falciparum in erythrocytes, SYBR Green DNA, 72 h; series mostly up to 28.7 µM", "outline": "as §2"}, "CP192": {"system": "CP192", "assay": "qHTS profiling for inhibitors of Plasmodium falciparum proliferation (AID 504749)", "conditions": "P. falciparum in erythrocytes, SYBR Green DNA, 72 h; series mostly up to 28.7 µM", "outline": "as §2"}, "CP194": {"system": "CP194", "assay": "qHTS profiling for inhibitors of Plasmodium falciparum proliferation (AID 504749)", "conditions": "P. falciparum in erythrocytes, SYBR Green DNA, 72 h; series mostly up to 28.7 µM", "outline": "as §2"}, "CP201": {"system": "CP201", "assay": "qHTS profiling for inhibitors of Plasmodium falciparum proliferation (AID 504749)", "conditions": "P. falciparum in erythrocytes, SYBR Green DNA, 72 h; series mostly up to 28.7 µM", "outline": "as §2"}, "CP203": {"system": "CP203", "assay": "qHTS profiling for inhibitors of Plasmodium falciparum proliferation (AID 504749)", "conditions": "P. falciparum in erythrocytes, SYBR Green DNA, 72 h; series mostly up to 28.7 µM", "outline": "as §2"}, "CP211": {"system": "CP211", "assay": "qHTS profiling for inhibitors of Plasmodium falciparum proliferation (AID 504749)", "conditions": "P. falciparum in erythrocytes, SYBR Green DNA, 72 h; series mostly up to 28.7 µM", "outline": "as §2"}, "CP215": {"system": "CP215", "assay": "qHTS profiling for inhibitors of Plasmodium falciparum proliferation (AID 504749)", "conditions": "P. falciparum in erythrocytes, SYBR Green DNA, 72 h; series mostly up to 28.7 µM", "outline": "as §2"}, "CP217": {"system": "CP217", "assay": "qHTS profiling for inhibitors of Plasmodium falciparum proliferation (AID 504749)", "conditions": "P. falciparum in erythrocytes, SYBR Green DNA, 72 h; series mostly up to 28.7 µM", "outline": "as §2"}, "CP237": {"system": "CP237", "assay": "qHTS profiling for inhibitors of Plasmodium falciparum proliferation (AID 504749)", "conditions": "P. falciparum in erythrocytes, SYBR Green DNA, 72 h; series mostly up to 28.7 µM", "outline": "as §2"}, "CP238": {"system": "CP238", "assay": "qHTS profiling for inhibitors of Plasmodium falciparum proliferation (AID 504749)", "conditions": "P. falciparum in erythrocytes, SYBR Green DNA, 72 h; series mostly up to 28.7 µM", "outline": "as §2"}, "CP247": {"system": "CP247", "assay": "qHTS profiling for inhibitors of Plasmodium falciparum proliferation (AID 504749)", "conditions": "P. falciparum in erythrocytes, SYBR Green DNA, 72 h; series mostly up to 28.7 µM", "outline": "as §2"}, "CP250": {"system": "CP250", "assay": "qHTS profiling for inhibitors of Plasmodium falciparum proliferation (AID 504749)", "conditions": "P. falciparum in erythrocytes, SYBR Green DNA, 72 h; series mostly up to 28.7 µM", "outline": "as §2"}, "CP252": {"system": "CP252", "assay": "qHTS profiling for inhibitors of Plasmodium falciparum proliferation (AID 504749)", "conditions": "P. falciparum in erythrocytes, SYBR Green DNA, 72 h; series mostly up to 28.7 µM", "outline": "as §2"}, "CP256": {"system": "CP256", "assay": "qHTS profiling for inhibitors of Plasmodium falciparum proliferation (AID 504749)", "conditions": "P. falciparum in erythrocytes, SYBR Green DNA, 72 h; series mostly up to 28.7 µM", "outline": "as §2"}, "CP260": {"system": "CP260", "assay": "qHTS profiling for inhibitors of Plasmodium falciparum proliferation (AID 504749)", "conditions": "P. falciparum in erythrocytes, SYBR Green DNA, 72 h; series mostly up to 28.7 µM", "outline": "as §2"}}, "note": "Results filed as inconclusive are left out. Activity calls are given as the source filed them. Unless noted, the call rests on the fitted dose curve; in most records, active means well fitted curve in the direction sought with a large enough effect; inconclusive means small, poorly fitted or top-dose-only effect, or another doubt; inactive means no such curve, though single readings can be large; an effect the other way counts as inactive or inconclusive.", "data": [{"smiles": "CC(C)C[C@@H](NC(=O)[C@H](Cc1ccccc1)NC(=O)c1cnccn1)B(O)O", "values": [{"measurement": "outcome", "setting": "[1]", "value": "inactive"}, {"measurement": "Potency", "setting": "[2]", "value": "inactive"}, {"measurement": "Potency", "setting": "[3]", "value": "inactive"}, {"measurement": "Potency", "setting": "[4]", "value": "0.0036 µM (active)"}, {"measurement": "Potency", "setting": "[5]", "value": "0.0126 µM (active)"}, {"measurement": "Potency", "setting": "Furin (Homo sapiens)", "value": "inactive"}, {"measurement": "Potency", "setting": "[6]", "value": "inactive"}, {"measurement": "Potency", "setting": "[7]", "value": "inactive"}, {"measurement": "Potency", "setting": "[8]", "value": "0.0426 µM (active)"}, {"measurement": "Potency", "setting": "[9]", "value": "0.0269 µM (active)"}, {"measurement": "Potency", "setting": "[10]; parasite line A", "value": "0.0891 µM (active)"}, {"measurement": "Potency", "setting": "[10]; parasite line B", "value": "0.0631 µM (active)"}, {"measurement": "Potency", "setting": "3D7", "value": "0.126 µM (active)"}, {"measurement": "Potency", "setting": "7G8", "value": "0.0316 µM (active)"}, {"measurement": "Potency", "setting": "AA1029", "value": "0.0708 µM (active)"}, {"measurement": "Potency", "setting": "AS120", "value": "0.1 µM (active)"}, {"measurement": "Potency", "setting": "ATS189", "value": "0.112 µM (active)"}, {"measurement": "Potency", "setting": "ATS95", "value": "0.0562 µM (active)"}, {"measurement": "Potency", "setting": "C2A", "value": "0.126 µM (active)"}, {"measurement": "Potency", "setting": "CP185", "value": "0.112 µM (active)"}, {"measurement": "Potency", "setting": "CP191", "value": "0.0891 µM (active)"}, {"measurement": "Potency", "setting": "CP192", "value": "0.151 µM (active)"}, {"measurement": "Potency", "setting": "CP194", "value": "0.426 µM (active)"}, {"measurement": "Potency", "setting": "CP201", "value": "0.601 µM (active)"}, {"measurement": "Potency", "setting": "CP203", "value": "0.169 µM (active)"}, {"measurement": "Potency", "setting": "CP211", "value": "0.757 µM (active)"}, {"measurement": "Potency", "setting": "CP215", "value": "0.536 µM (active)"}, {"measurement": "Potency", "setting": "CP217", "value": "0.126 µM (active)"}, {"measurement": "Potency", "setting": "CP237", "value": "0.0794 µM (active)"}, {"measurement": "Potency", "setting": "CP238", "value": "0.112 µM (active)"}, {"measurement": "Potency", "setting": "CP247", "value": "0.126 µM (active)"}, {"measurement": "Potency", "setting": "CP250", "value": "0.1 µM (active)"}, {"measurement": "Potency", "setting": "CP252", "value": "0.0891 µM (active)"}, {"measurement": "Potency", "setting": "CP256", "value": "0.126 µM (active)"}, {"measurement": "Potency", "setting": "CP260", "value": "0.112 µM (active)"}]}]}
